Screening data deposited in PubChem by several laboratories.
Gli-Sufu antag – antagonists of Gli-Sufu signaling; Sufu-KO-LIGHT fibroblasts, Gli luciferase reporter luminescence; inhibition, % at 5 µM; hit rate 0.74% among 340,000; AID 588413;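 active = inhibition above about 55%, limit read from the data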
CSC inhib – cancer stem cell inhibition; cancer stem cell-like cells viability, luminescence; inhibition, % at 7.5 µM; hit rate 1.1% among 300,000; AID 2717; in the data active = inhibition above about 75%; tested in HMLE shEcad cells
Mdm2 MdmX PPI – human Mdm2/MdmX binding inhibition; SaOS-2 split-luciferase Mdm2/MdmX complementation, luminescence; inhibition, % at 8 µM; hit rate 3% among 330,000;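 active = inhibition of at least 50% at 8 µM in the primary screen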
PAX8 reporter – inhibitors of PAX8 transcriptional activity in RMG-I cells. hit rate 1.2% among 360,000. RMG-I TPO-luciferase reporter, SteadyGlo, 24 h. inhibition, % at 12.6 µM;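 active = mean replicate inhibition at least 60% with every replicate also reaching 60%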;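 also: luciferase light reporting Pax8 driven TPO promoter activity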
Shn3 inh set2 – Schnurri-3 reporter inhibition in Clone20 osteoblasts; Clone20 osteoblast Shn3 3'UTR firefly luciferase, 24 h; inhibition, % at 12.5 µM; hit rate 0.52% among 360,000;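 active = mean inhibition of at least 75% with every replicate also reaching 75%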
Beta apoptosis – beta cell apoptosis inhibition; INS-1E cytokine-induced death, ATP luminescence, 48 h; percent of positive-control rescue, neutral wells zero; protection from apoptosis, % (test concentration not listed); hit rate 0.8% among 300,000; AID 435005;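 active = Every replicate reaches about 75%, or at least half do and their mean reaches it too, limit read from the data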;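 also: higher means more ATP so stronger rescue from cytokine killing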
Mdm2 MdmX conf – human Mdm2/MdmX binding inhibition, confirmed; shares compounds with Mdm2 MdmX PPI; luminescent assay; inhibition, % at 8 µM; hit rate 55% among 10,000; AID 489028; in the data active = inhibition above about 40%
FLuc counter – counter-screen for Mdm2/MdmX inhibitors: full-length luciferase | inhibition, % at 8 µM | SaOS-2 full-length luciferase counterscreen, luminescence | shares compounds with Mdm2 MdmX PPI | hit rate 77% among 6,200 | AID 504607;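 active = mean inhibition at 8 µM reaching about 37%, which flags the compound as non-specific, limit read from the data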;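 also: p53-null SaOS-2 cells with luciferase driven by a doxycycline-inducible promoter; compound on cells about two nights before reading with doxycycline added after day one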
Large screens that a line does not name were inactive (follow-up assays come after a bar, where shown). Shown are actives, neighbours in structure and some others; about 4% of the full set was active somewhere.

COc1cccc(-c2ccc3c(c2)[C@H]2[C@H](CCN2Cc2ccccc2OC)[C@H](CO)N3)c1	none (no result: Gli-Sufu antag, CSC inhib, Mdm2 MdmX PPI, Shn3 inh set2, Beta apoptosis)
O=C(CSc1ncn[nH]1)N1N=C2/C(=C/c3ccccc3)CCCC2C1c1ccccc1 (stereo not given)	Mdm2 MdmX PPI 53 (no result: CSC inhib) | Mdm2 MdmX conf inactive
C[C@@H]1CN([C@@H](C)CO)C(=O)CCCn2cc(nn2)CO[C@@H]1CN(C)C(=O)c1ccc2ccn(C)c2c1	none (no result: Gli-Sufu antag, CSC inhib, Mdm2 MdmX PPI, Shn3 inh set2, Beta apoptosis)
COc1ccccc1-c1nc(C(=O)NCC2CCCO2)cc2c1[nH]c1ccccc12 (stereo not given)	none (no result: PAX8 reporter, Beta apoptosis)
Cc1cccc(NC2=Nc3ccccc3N3C2=Nc2c(c(C)nn2-c2ccccc2)C3c2ccc(O)c(O)c2)c1 (stereo not given)	CSC inhib 100, Mdm2 MdmX PPI 78 (no result: PAX8 reporter) | Mdm2 MdmX conf inactive | FLuc counter 50
O=C(CCl)Nc1cccc(Oc2ccccc2)c1	Mdm2 MdmX PPI 94 | Mdm2 MdmX conf inactive
Oc1ccccc1C=NNC(=S)NN=Cc1ccccc1O	none (no result: CSC inhib, Mdm2 MdmX PPI, Beta apoptosis)
O=C(c1cc(C(=O)NCCc2ccccc2)c(=O)n(CCc2ccccc2)c1)c1cc(Cl)ccc1O	Mdm2 MdmX PPI 73.8 | Mdm2 MdmX conf 53.7 | FLuc counter 61.3
CC(C)OC(=O)c1cc2c(ccn2C)n1CC(=O)N(Cc1ccccc1)c1ccccc1	Mdm2 MdmX PPI 86 | Mdm2 MdmX conf 54 | FLuc counter 65
N/C(=C\C(=O)c1cc(Cl)ccc1O)C(Cl)(Cl)Cl	CSC inhib 85, Mdm2 MdmX PPI 95 | Mdm2 MdmX conf 57 | FLuc counter 54
COc1ccc(C(CNC(=O)C(=O)Nc2ccc3c(c2)OCO3)N2CCN(C)CC2)cc1 (stereo not given)	none (no result: Beta apoptosis)
C/C=C/c1ccc([C@H]2[C@@H](CO)N3CCCCN(C(=O)Nc4cc(F)ccc4F)C[C@@H]23)cc1	none (no result: Gli-Sufu antag, CSC inhib, Mdm2 MdmX PPI, Shn3 inh set2, Beta apoptosis)
O=C(O)[C@H]1CC=C[C@H]2CCN(Cc3ccc(Cl)c(Cl)c3)C(=O)[C@@H]12	none (no result: CSC inhib, Beta apoptosis)
CCN1CCN(c2ccc(S(=O)(=O)N3CCCCC3)cc2NC(=O)/C=C/c2cc(OC)ccc2OC)CC1	Mdm2 MdmX PPI 100 | Mdm2 MdmX conf 45 | FLuc counter 63
COc1ccc(NC(=O)N(C)C[C@@H]2OCc3cn(nn3)CCCC(=O)N([C@@H](C)CO)C[C@@H]2C)c(OC)c1	none (no result: Gli-Sufu antag, CSC inhib, Mdm2 MdmX PPI, Shn3 inh set2, Beta apoptosis)
O=C(C1CC1)N1CC(=O)N2[C@H](CO)[C@H](c3ccc(Br)cc3)[C@H]2C1	none (no result: Gli-Sufu antag, CSC inhib, Mdm2 MdmX PPI, Shn3 inh set2, Beta apoptosis)
CC(C)c1ccc(C(=O)NCCCN2CCOCC2)cc1	none
Cc1noc(C)c1S(=O)(=O)Nc1ccc2c(c1)C(=O)N([C@@H](C)CO)C[C@H](C)[C@H](CN(C)Cc1ccc(C(F)(F)F)cc1)O2	none (no result: Gli-Sufu antag, CSC inhib, Mdm2 MdmX PPI, Shn3 inh set2, Beta apoptosis)
COc1ccccc1NC(=O)N[C@H]1CC[C@H](CC(=O)N2CCC(Cc3ccccc3)CC2)O[C@@H]1CO	none (no result: Gli-Sufu antag, CSC inhib, Mdm2 MdmX PPI, Shn3 inh set2, Beta apoptosis)
COc1ccc(C(O)(CC(C)C)C(CN2CCOCC2)c2ccccc2)cc1 (stereo not given)	Mdm2 MdmX PPI 77 | Mdm2 MdmX conf 77 | FLuc counter inactive
CN(C)C(=O)C[C@H]1CC[C@@H]2[C@H](COc3ccc(NC(=O)c4ccc(F)c(F)c4)cc3C(=O)N2C)O1	none (no result: Gli-Sufu antag, CSC inhib, Mdm2 MdmX PPI, Shn3 inh set2, Beta apoptosis)
C[C@@H]1CCCCO[C@H](CN(C)C(=O)Nc2ccccc2)[C@H](C)CN([C@@H](C)CO)C(=O)c2cc(NS(=O)(=O)c3cccs3)ccc2O1	none (no result: Gli-Sufu antag, CSC inhib, Mdm2 MdmX PPI, Shn3 inh set2, Beta apoptosis)
C[C@H](CO)N1C[C@H](C)[C@H](CN(C)C(=O)NC2CCCCC2)Oc2ccc(NC(=O)Nc3ccccc3)cc2C1=O	none (no result: Gli-Sufu antag, CSC inhib, Mdm2 MdmX PPI, Shn3 inh set2, Beta apoptosis)
C[N+](C)(C)CCCCCCCCCC[N+](C)(C)C	none
Clc1ccc(-c2c[n+](Cc3ccc(Br)cc3)c3n2CCCCC3)cc1	none
COCC#Cc1cnc2c(c1)C(=O)N([C@H](C)CO)C[C@H](C)[C@@H](CN(C)C(=O)C1CCCCC1)O2	none (no result: Gli-Sufu antag, CSC inhib, Mdm2 MdmX PPI, Shn3 inh set2, Beta apoptosis)
O=[N+]([O-])c1ccc(Sc2cccc3cccnc23)c([N+](=O)[O-])c1	Mdm2 MdmX PPI 93.0, Shn3 inh set2 93.1, Beta apoptosis 80.0 (no result: PAX8 reporter) | Mdm2 MdmX conf 86.5 | FLuc counter 56.5
NC(=O)c1ccccc1Nc1nc2nc3ccccc3c(=O)n2cc1Br	Mdm2 MdmX PPI 73.7 (no result: PAX8 reporter, Shn3 inh set2) | Mdm2 MdmX conf inactive
COc1cccc(N(C(=O)c2ccco2)c2nc(-c3sc(NC(=O)c4ccco4)nc3C)cs2)c1	Mdm2 MdmX PPI 74, PAX8 reporter 99 | Mdm2 MdmX conf 49 | FLuc counter 62
C(=N\n1cnnc1)/c1cn(Cc2ccccc2)c2ccccc12	none (no result: PAX8 reporter)
COc1ccc(C(=O)O/N=C(\N)c2cccc(C)c2)cc1OC	Mdm2 MdmX PPI 96 | Mdm2 MdmX conf 50 | FLuc counter 137
